Bioassay records as filed in PubChem BioAssay.
CYP2C9 activ – increases human cytochrome P450 2C9 activity | activation factor at 5 µM | 1.4% of 96,000 active | recombinant CYP2C9, luciferin-H conversion, luminescence; stronger effect = higher value; factor 1 = untreated enzyme, 0 = blocked | P11712;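 active means activation factor of 2 or more for CYP2C9 at a 5 µM dose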;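 further: 0 = sulfaphenazole-blocked wells and 1 = vehicle-only wells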
CYP2C19 inh – inhibitors of human CYP2C19; inhibition, % at 5 µM; AID 778; P33261; 21% of 96,000 active; CYP2C19 Supersomes, luciferin-H EGE luminescence, 30 min;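 active means CYP2C19 inhibition above a set limit at 5 µM in the primary screen, cut at about 50% in these data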;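 further: plate controls were negative control wells for no effect and 2.5 mM tranylcypromine positive control for full effect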
Cav32 inh – human Cav3.2 channel inhibition, primary screen; O95180; Cav3.2-expressing cells, Fluo-4 calcium fluorescence FDSS; stronger effect = lower value; B-score at 10 µM; 4% of 100,000 active; AID 449739;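 active means single-dose well whose peak fluorescence ratio is a statistical outlier from its plate by either plate-standardised score or position-corrected B-score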
CYP2C19 act – cytochrome P450 2C19 (human) activation. recombinant CYP2C19, luciferin-H EGE luminescence; stronger effect = higher value; 0 = fully inhibited enzyme, 1 = untreated enzyme. activation factor at 5 µM. 96,000 tested, under 10 active;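 active means activation factor of at least 2 at 5 µM in the primary screen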;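 further: 0 = wells with 2.5 mM tranylcypromine and 1 = vehicle-only wells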
CYP2C9 inh – human CYP2C9 inhibition; AID 777; P11712; 20% of 96,000 active; CYP2C9 Supersomes, luciferin-H conversion, luminescence; inhibition, % at 5 µM;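 active means blocking of liver enzyme CYP2C9 beyond about 50% at 5 µM, limit read from the data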
* hit, by the source's call; · = no result given. Shown are actives, neighbours in structure and some others; about 27% of the full set was active somewhere.

SMILES | CYP2C9 activ | CYP2C19 inh | Cav32 inh | CYP2C19 act | CYP2C9 inh
O=c1c2ccccc2oc2nc3ccn(Cc4ccncc4)c(=O)c3cc12 | 0.4 | 41.0 | 1.07 | 0.6 | 59.1*
O=C(CSc1nnc(Cc2cc(=O)[nH]c(=O)[nH]2)n1-c1ccc(F)cc1)NC1CCCC1 | 1.1 | -16.8 | -0.259 | 1.2 | -7.0
C=CCNC(=O)C(=O)c1cccn1-c1ccsc1C(=O)OC | 1 | 93.2* | -0.517 | 0.1 | -1.0
COc1ccc(NC(=O)c2cc(-c3cccnc3)nc3c(C)c(C)ccc23)c(OC)c1 | 0.1 | 79.7* | -1.1 | 0.2 | 85.8*
Cc1cccc(N(C(=O)Nc2ccccc2)C2=NCC(C)S2)c1 (stereo unspecified) | 0.2 | 68.2* | -3.4 | 0.3 | 81.2*
COc1ccccc1C/C(N)=N/OC(=O)c1ccc(C)c([N+](=O)[O-])c1 | 3.4* | 8.6 | -1.37 | 0.9 | -243.5
Cc1ccc(NCc2nc3ccccc3n2C)cc1 | 0.7 | 95.9* | -0.193 | 0 | 31.1
O=C(NCCc1ccccc1)c1ccncc1 | 0.6 | 77.6* | 0.461 | 0.2 | 37.9
NC(=O)C1=C[C@@H](c2ccc(C(F)(F)F)cc2)C[C@@H](OCCCCO)O1 | · | · | 0.0244 | · | ·
COc1ccc(CCNC(=O)CSc2nncn2N)cc1OC | 0.9 | 9.7 | -0.0224 | 0.9 | 8.0
COc1ccc(CNC(=O)C2CCCN(S(=O)(=O)c3cnc[nH]3)C2)cc1 (stereo unspecified) | 0.5 | 77.6* | -0.954 | 0.2 | 46.3
COc1cc(C(C(=O)NC(C)(C)C)N(Cc2ccc3c(c2)OCO3)C(=O)c2cnccn2)cc(OC)c1OC (stereo unspecified) | 1.3 | -0.9 | 1.79 | 1 | -26.9
C=C(C)COc1ccc(-c2nc(N)nc(C)c2Oc2ccccc2OC)c(O)c1 | 0.8 | 16.6 | 0.154 | 0.8 | 24.5
O=C(Nc1nccs1)[C@@H]1CC=C[C@@H]2CCN(Cc3ccccc3)C(=O)[C@@H]21 | · | · | -0.48 | · | ·
Cc1ccc(S(=O)(=O)N(CCC(=O)O)Cc2ccc(Cl)cc2)cc1 | 0.5 | 36.9 | -0.429 | 0.6 | 53.7*
Cc1noc(C)c1S(=O)(=O)N1CCCC(C(=O)N2CCC(C)CC2)C1 (stereo unspecified) | 1 | -0.3 | 0.171 | 1 | -1.4
O=C(Nc1ccccc1)N1CCCC2CCCCC21 (stereo unspecified) | 1 | 36.6 | -0.938 | 0.6 | -1.0
COC(=O)[C@@H]1C[C@H]2CC[C@H](O)C[C@H]2N1Cc1ccc(C(F)(F)F)cc1 | · | · | -0.136 | · | ·
Cn1c(=NC(=O)CCl)sc2ccccc21 | 1.2 | -4.5 | 0.578 | 1 | -19.7
CCCC1=C(C(=O)OCC)C(c2ccc(O)cc2)n2ncnc2N1 (stereo unspecified) | 0.1 | 25.9 | -0.633 | 0.7 | 93.3*
O=C1/C(=C/c2cccs2)N=C(c2cccs2)N1Nc1ccccc1 | 0.1 | 3.2 | -1.47 | 1 | 92.8*
CCOC(=O)c1oc2ccc(S(=O)(=O)n3nc(-c4ccc(Cl)cc4)cc3N)cc2c1C | 0 | 16.2 | -0.611 | 0.8 | 98.7*
C=CCSc1nc(C)cc(/C=C\c2ccccc2)c1C#N | 2.2* | 7.1 | -2.98 | 0.9 | -116.7
O=C(NCc1nc2ccccc2[nH]1)C1=C[C@H](c2coc3ccccc3c2=O)C[C@H](OCc2ccc(CO)cc2)O1 | · | · | -1.88 | · | ·
CCC(C)NC(=O)c1cn(C)c(=O)c2cc(OC)c(OC)cc12 (stereo unspecified) | 1.1 | 41.1 | 0.489 | 0.6 | -5.1
SMILES | CYP2C9 activ | CYP2C19 inh | Cav32 inh | CYP2C19 act | CYP2C9 inh
O=C1OC2CC3CC1CC(O)(C3)C2 (stereo unspecified) | 1.1 | -15.9 | -0.302 | 1.2 | -8.1
CC1=CCC2C(=O)N(c3ccc(C)cc3)C(=O)C2C1 (stereo unspecified) | 0.8 | 63.5* | -0.314 | 0.4 | 23.2
Cc1cnc(NC(=O)Cc2c[nH]c3ccccc23)s1 | 0.8 | 39.2 | -1.05 | 0.6 | 22.1
CCOc1ccccc1-c1cc(C(=O)N/N=C/c2ccc3c(c2)OCO3)c2ccccc2n1 | 0.1 | 50.2* | -0.606 | 0.5 | 91.2*
Cc1ccnn2cc3c(=O)n(C)c(=O)n(C)c3c12 | 0.8 | -2.4 | · | 1 | 17.1
O=C(Nc1ccc(Cn2nnc3ccccc32)cc1)c1ccco1 | 0.9 | -7.3 | 1.15 | 1.1 | 7.6
CCOc1cc2[nH]c(=S)n(CC3CCCN3CC)c(=O)c2cc1OCC (stereo unspecified) | 1.1 | -12.1 | 1.25 | 1.1 | -5.7
Cc1ccnc(NC(=O)CCC(=O)N(CC(=O)NC2CCCCC2)Cc2ccc3c(c2)OCO3)c1 | 0.2 | 55.7* | · | 0.4 | 75.8*
Cc1nn(Cc2ccc(Cl)cc2)c(=O)n1N(C)c1ncc(C(F)(F)F)cc1Cl | 0.5 | 73.2* | -2.62 | 0.3 | 49.5
O=c1c2ccccc2cnn1-c1ccc2ccccc2c1 | 1 | 2.0 | -0.912 | 1 | 2.7
O=C(c1cnc2c(c1)COc1ccc(Cl)cc1-2)c1ccccc1O | · | · | -0.526 | · | ·
O=C(C1=C[C@@H](C2CCCCC2)C[C@@H](OCc2ccc(CO)cc2)O1)N1CCN(Cc2ccccc2)CC1 | · | · | -2.81 | · | ·
Cc1ccc(-c2nnn(CC(=O)N(CC(=O)NCC3CCCO3)c3ccccc3)n2)o1 (stereo unspecified) | 0.9 | 17.8 | -0.0123 | 0.8 | 11.3
Cc1ccc(-c2nnn(C(C)C(=O)N3c4ccccc4CCc4ccccc43)n2)cc1 (stereo unspecified) | · | · | -5.26* | · | ·
O=C(Cc1c[nH]c2ccccc12)Nc1nc2ccccc2[nH]1 | 0.4 | 54.1* | -6.27* | 0.5 | 58.3*
COc1ccc(NC(=O)c2cccnc2)c(OC)c1 | 0.9 | 34.8 | 0.59 | 0.7 | 14.3
CCOC(=O)c1oc2ccc(S(=O)(=O)n3nc(-c4ccc(C)cc4)cc3N)cc2c1C | 0 | 48.0 | 0.436 | 0.5 | 96.4*
COc1cccc(CN2CCN(C(=O)c3ccco3)CC2)c1OC | · | · | 0.0283 | · | ·
COCCn1c(=N)c(C(=O)NCCc2ccccc2)cc2c(=O)n3cccc(C)c3nc21 | · | · | 0.256 | · | ·
CCCCOc1ccc(-c2nnc(-c3ccncc3)o2)cc1 | 0.5 | 96.2* | -0.226 | 0 | 54.4*
COc1ccc(Cn2nnnc2CN2CCc3ccccc32)cc1 | 0.1 | 99.0* | -0.524 | 0 | 91.9*
CCC(Oc1ccccc1)C(=O)N1CCN(CC)CC1 (stereo unspecified) | 1 | -1.0 | 0.766 | 1 | 3.2
CN(CC(=O)NCCC1=CCCCC1)S(=O)(=O)c1ccc2c(c1)c(=O)n(C)c(=O)n2C | 1.5 | 25.5 | · | 0.7 | -53.8
C[C@H]1CC[C@@]2(O[C@H](CCO)C[C@@H](O)[C@@H]2O)O1 | · | · | 0.045 | · | ·
COc1ccc(NC(=O)CN(C)S(=O)(=O)c2ccccc2)cc1 | 0.5 | 61.5* | -0.517 | 0.4 | 54.6*
SMILES | CYP2C9 activ | CYP2C19 inh | Cav32 inh | CYP2C19 act | CYP2C9 inh
CCOc1ccc(N(C(C)C(=O)Nc2ccc(OC)cc2)S(C)(=O)=O)cc1 (stereo unspecified) | 0.3 | 73.8* | -0.195 | 0.3 | 72.0*
CCn1nc(C(=O)OCC(=O)c2c[nH]c3ccccc23)c2ccccc2c1=O | 0.3 | 32.4 | -0.0343 | 0.7 | 71.9*
CCCOc1ccc(N2C(=O)C3ON(c4ccccc4)C(CCC)C3C2=O)cc1 (stereo unspecified) | 0.5 | 31.5 | -0.582 | 0.7 | 52.5*
Cc1nn(-c2ccccc2)c(-c2ccccc2)c1C(=O)O | 0.7 | -0.8 | 0.0582 | 1 | 30.8
Cn1ncc2c(NCc3ccccc3)ncnc21 | 1 | 16.6 | 0.795 | 0.8 | 2.6
CC(C)(C)n1nnnc1C(c1cccs1)N(Cc1ccccc1)Cc1ccco1 (stereo unspecified) | 0.5 | 31.0 | -2.46 | 0.7 | 52.8*
